Compounds with a hit are over-represented: about 21% of the library has one in this group of screens.
Pf growth 96h: P. falciparum growth inhibition at 96 hours; P. falciparum luciferase reporter growth, 96 h; Potency, µM (doses to about 28.7 µM), inactives show at the highest dose activity change, negative = inhibition, most hits filed as inhibitors; hit rate 6.9% among 320,000; AID 504834; further: potency means the concentration at half of the fitted maximal effect; on the % scale 0 is the no-effect control and ±100 the full control effect
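Cell-based qHTS: luciferase-tagged P. falciparum in erythrocytes (2% hematocrit, 0.05% parasitemia final) incubated with compounds for 96 hours, 37 C, 5% CO2; luciferase detection reagent then added and luminescence measured.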
Cycloheximide cs: affects cycloheximide protein synthesis inhibition readout, counter-screen. cell reporter, cycloheximide protein synthesis inhibition counterscreen. max response, %. hit rate 12% among 300,000. AID 2314; in the data active means max response mostly above about 13%, no sharp cut-off; inactive means mostly below about 14%; further: read at 38.3 µM for the half of the compounds with a filed dose; 0% is about no effect
Giardia FBPA inh: inhibitors of Giardia lamblia fructose-1,6-bisphosphate aldolase; purified Giardia FBPA; Potency, µM (titrated, usually from 59.6 µM), for inactives: at the highest dose activity, negative = inhibition, usual class: inhibitors; hit rate 0.71% among 290,000; AID 2451; further: potency means the concentration at half of the fitted maximal effect; on the % scale 0 is the no-effect control and ±100 the full control effect; nearly all actives have a fitted effect of over 55% in size
Target sequence (A8B2U2 whole entry, looked up): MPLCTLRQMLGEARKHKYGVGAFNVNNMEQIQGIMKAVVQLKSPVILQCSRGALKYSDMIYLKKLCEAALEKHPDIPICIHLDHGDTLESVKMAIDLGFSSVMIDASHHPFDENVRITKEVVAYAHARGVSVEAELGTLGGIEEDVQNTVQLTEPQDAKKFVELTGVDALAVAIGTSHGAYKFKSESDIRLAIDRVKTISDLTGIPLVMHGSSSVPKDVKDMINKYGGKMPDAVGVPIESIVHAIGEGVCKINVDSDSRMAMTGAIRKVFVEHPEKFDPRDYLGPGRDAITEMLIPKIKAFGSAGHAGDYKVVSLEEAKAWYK
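Giardia FBPA (40 nM reagent) was preincubated 10 min at RT with compound (up to 57.5 uM final), then substrate plus GAPDH/TPI/NAD/arsenate coupling system with diaphorase/resazurin was added; resorufin fluorescence (525/598 nm) was read after 20 min.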
Pf growth 48h: inhibits P. falciparum growth in the first generation, 48 h | P. falciparum luciferase growth in erythrocytes, 48 h | Potency, µM (titrated, usually from 28.7 µM), for the others: top-dose activity change, negative = inhibition, most hits filed as inhibitors | hit rate 5.9% among 310,000; further: potency means the concentration at half of the fitted maximal effect; on the % scale 0 is the no-effect control and ±100 the full control effect
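Growth was read as firefly luciferase luminescence after a 48 h, 37 C, 5% CO2 exposure of compounds to reporter-bearing P. falciparum cultures (0.1% parasitemia, 2% hematocrit final) in Albumax-supplemented RPMI 1640.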
Shiga toxin inh: blocks Shiga toxin action in Vero cells; hit rate 9.2% among 290,000; Vero cells, Shiga toxin protein synthesis inhibition reporter; inhibition, % at 38.7 µM; in the data active means inhibition mostly above about 28%, no sharp cut-off; inactive means mostly below about 43%; further: 0% is about no effect
NS1 function inh: inhibitors of influenza NS1 protein function; Potency, µM (highest dose often 46.1 µM), without a hit: at the highest dose activity, positive = more growth; hit rate 0.4% among 270,000; calls by dose curve; further: potency means the concentration at half of the fitted maximal effect; actives are rising curves; nearly all actives have a fitted effect of over 50% in size
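Recovery from NS1-induced slow growth read by OD600 in budding yeast switched to galactose assay medium (pH 6.0, -URA) at 1:100 dilution. Compound 23 nl per well; the matching strain lacking NS1 serves as control.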
The depositor's hits bear a star; i = inactive; ? = inconclusive; · = not tested or not shown; [ ] = dose if it differs, or a comment. Unless noted, the call rests on the fitted dose curve; in most records, active means well fitted curve in the direction sought with a large enough effect; inconclusive means small, poorly fitted or top-dose-only effect, or another doubt; inactive means no such curve, though single readings can be large; an effect the other way counts as inactive or inconclusive.

SMILES	Pf growth 96h	Cycloheximide cs	Giardia FBPA inh	Pf growth 48h	Shiga toxin inh	NS1 function inh
COc1ccc(CCn2c(N)c(C(=O)NCc3ccco3)c3nc4ccccc4nc32)cc1	-21%	-1	-25%	?	-4	5%
O=C(Nc1cccc(-c2nc3cccnc3s2)c1)C1c2ccccc2Oc2ccccc21	-20%	-2	1%	-17%	30	?
Nc1n[nH]c(N)c1N=Nc1ccc(Cl)cc1	6%	47*	2%	61%	20	?
Cc1ccc(CSc2nnc(-c3ccncc3)n2C)cc1	13%	-3	-10%	·	-24	0%
Cc1cc(C(=O)COC(=O)c2ccc(F)cc2F)c(C)n1C1CC1	i	·	·	141%	·	·
CC(NCc1ccc(Cl)c(Cl)c1)C(O)c1ccccc1 (centres undefined)	·	-3	-11%	?	-13	-7%
COc1ccc(NC(=O)c2ccc(COc3ccccc3OC)o2)cc1OC	-4%	3	·	3%	6	9%
C=CCn1nnnc1SCC(=O)Nc1ccc(OC)cc1	-37%	24*	·	39%	20	0%
Cc1cc(C)cc(N2C(=O)C3CC=CCC3C2=O)c1 (centres undefined)	16%	-2	-4%	-9%	12	-4%
CCOC(=O)c1cc(-c2ccc(OC)cc2)nc2c1c(C)nn2CCC(N)=S	?	3	-8%	?	-9	·
Cc1cnc(NC(=O)CCN2C(=O)C3CCCCC3C2=O)s1 (centres undefined)	-22%	7	0%	39%	11	2%
CCOC(=O)C1CCN(c2nc3ccccc3nc2C(C#N)C(=O)OC(C)C)CC1 (centres undefined)	9%	-2	4%	?	-4	-5%
O=C(NCc1ccccc1)C1=C[C@@H](c2csc3ccccc23)C[C@@H](OCCCCO)O1	?	7	-25%	?	11	3%
O=C(NC1CCN(C(=O)Nc2cccc(Cl)c2)CC1)c1ccccc1	?	-3	6%	-3%	-4	4%
CCOC(=O)C1CCN(c2nc3ccccc3nc2C(C#N)C(=O)OC(C)COC)CC1 (centres undefined)	?	-2	-10%	8.3µM*	-4	-2%
O=C(NCCc1ccccc1)C(=O)NCC1OCCN1S(=O)(=O)c1ccc(F)cc1 (centres undefined)	31%	0	6%	23%	11	4%
O=C(NCC1CCCO1)C(=O)c1c[nH]c2ccccc12 (centres undefined)	104%	27*	2%	69%	162*	·
Cc1ccc(C)c(OCC(=O)Nc2ccc3c(c2)OCO3)c1	48%	48*	9%	3%	42*	-1%
COc1ccc([C@H]2CC(=O)C=C(c3c(C)cc(C)cc3C)C2)cc1	12%	·	·	?	·	·
C/C(=N\Nc1nc2ccccc2s1)c1cccs1	84%	89*	-5%	203%	73*	?
Cc1cc(/C=C2\C(=O)NN(c3ccccc3)C2=O)c(C)n1-c1ccccc1O	-13%	34*	9%	12%	46*	-3%
Cn1c(N)c(C(=O)COC(=O)[C@@H]2CCCN2S(=O)(=O)c2ccc(Cl)cc2)c(=O)n(C)c1=O	-14%	-4	-1%	-24%	-10	·
Cc1cc(C)n2nc(C(=O)Nc3ccc(S(=O)(=O)N(C)C)cc3)nc2n1	?	-2	3%	-10%	-9	2%
CCCCN1CCc2c([nH]c3ccc(C)cc23)C1=O	101%	70*	4%	161%	132*	1%
CN(C)S(=O)(=O)c1cccc(NC(=O)c2ccc3c(c2)OCCO3)c1	-5%	·	·	57%	·	·
SMILES	Pf growth 96h	Cycloheximide cs	Giardia FBPA inh	Pf growth 48h	Shiga toxin inh	NS1 function inh
COc1ccc(Br)cc1CNC(=O)Cc1cccs1	-14%	21*	18%	11%	6	-5%
Cc1cc(C(=O)COC(=O)c2ccc[nH]c2=O)c(C)n1-c1ccc(F)cc1	97%	39*	3%	126%	76*	-16%
Cc1ccc(C(=O)Nc2ccc3nccnc3c2)cc1	383%	24*	-11%	264%	48*	-76%
O=C(COC(=O)c1cccnc1Cl)NCc1ccc2c(c1)OCO2	11%	-2	3%	13%	-12	-7%
COc1ccc2c(c1OC)c(=O)n1c3ccc(OC(C)C(=O)NCCCN4CCOCC4)cc3c3ccnc2c31 (centres undefined)	4.1µM*	-2	-18%	3.7µM*	-7	-15%
O=C(Nc1ccccn1)c1ccc(Br)c(S(=O)(=O)N2CCCC2)c1	-27%	34*	4%	-22%	50*	-17%
COc1ncc2nc(-c3ccc(F)cc3)c(=O)n(Cc3ccc(F)cc3)c2n1	·	·	0%	·	·	·
CC(C)(C)Nc1nc(-c2ccc3c(c2)CCN3C(=O)C2CC2)cs1	6%	43*	·	1%	98*	-44%
Cc1cccc(C(=O)c2c(N)sc3c2CCCC3)c1	15µM*	9	-18%	?	19	11%
CCOc1cc(C(=S)N2CCOCC2)ccc1OC(=O)c1ccc(C)cc1	-15%	-2	1%	8%	-10	-7%
COc1ccc(C)cc1NC(=O)c1ccc2c(c1)OCO2	23%	48*	-7%	59%	97*	-84%
O=C(COc1ccccc1N1C(=O)c2ccccc2C1=O)c1ccc(Cl)cc1	-18%	20*	-6%	?	34*	-11%
COc1ccc2c(C)cc(SCC(=O)NCCN3C(=O)CSC3=O)nc2c1	-13%	0	2%	-10%	-21	-10%
Cc1cc(C)nc(SCC(=O)N/N=C/c2cccn2-c2cccc(C(F)(F)F)c2)n1	13µM*	-7	-2%	9.3µM*	43	18%
OC1(c2cccc(C(F)(F)F)c2)CCN(c2ncnc3c2[nH]c2ccc(F)cc23)CC1	21%	5	-11%	0%	15	-183%
O=c1c2cnn(-c3ccc(F)cc3)c2ncn1Cc1ccc(F)cc1	?	-2	11%	9%	-2	7%
O=C(NCc1nnc(SCc2ccc(C(F)(F)F)cc2)n1-c1ccccc1)C12CC3CC(CC(C3)C1)C2	1.7µM*	0	-3%	?	-6	?
O=C(CCc1nnc(Cc2ccc(-c3ccccc3)cc2)o1)NCCc1cccnc1	?	-1	1%	?	-5	-9%
O=C(NNc1cccc([N+](=O)[O-])c1)/C(=C\c1cccnc1)NC(=O)c1ccccc1	32%	-1	0%	14%	19	-66%
Cc1ccc(Cl)cc1N1CCN(S(=O)(=O)c2ccc3c(c2)NC(=O)C(C)C(=O)N3)CC1 (centres undefined)	?	-5	11%	-2%	-7	15%
O=c1c2cc(NC(=S)N3CCCC3)ccc2nc2n1CCCCC2	?	-2	0%	3%	-10	5%
O=C(Cc1cccs1)NCc1cn2ccccc2n1	-6%	-2	1%	·	-10	-17%
O=c1c2ccccc2[nH]c(=S)n1CCc1ccccc1	-10%	33*	6%	16%	69*	-8%
Cc1c(-c2nnc(-c3ccc(C(F)(F)F)cc3)o2)cnn1-c1ccccc1	39%	-3	3%	·	-15	-8%
COc1cccc(-n2c(/C=C/c3ccc(O)c(O)c3)nc3ccccc3c2=O)c1	9.3µM*	2	-27%	?	24	6%
COc1cccc(-c2cc(-c3cccnc3)nc(N)c2C#N)c1	-11%	-3	3%	-5%	-12	9%
Cc1ccc(C2Nc3ccccc3C(=O)N2Cc2ccco2)cc1 (centres undefined)	15µM*	16	·	?	-4	-41%

Source: PubChem BioAssay
